# Source: PubChem BioAssay (several laboratories)
# A selection: hits, their analogues and other compounds. The true share with any hit is near 1.9%.
# eIF4E 4G PPI: inhibitors of eIF4E and eIF4G interaction in translation initiation; P63073+Q04637; TR-FRET eIF4E-eIF4GI(517-606) binding, 2 h; inhibition, % at 21.7 µM; 220,000 tested, 0.37% active; AID 782;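 active means inhibition above about 30%, limit read from the data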;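 further: 0% = full FRET control wells and 100% = background wells lacking eIF4GI fragment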
# eIF4H FP inh: inhibitors of RNA binding by human eIF4H | Q15056 | eIF4H fluorescence polarization binding assay | inhibition, % at 35 µM | 290,000 tested, 0.94% active | AID 2012;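 further: calls also rest on retests at 20 µM and on dose response follow-up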
# MLLE-PAM2 inh: blocks PAM2 peptide binding to the PABP1 MLLE domain | 360,000 tested, 0.36% active | GST-MLLE / FITC-PAM2 fluorescence polarization | P11940 | inhibition, % at 20 µM; in the data active means inhibition above about 35%, passing the limit was not always enough;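 further: plate controls were DMSO wells with GST-MLLE for no effect and wells lacking GST-MLLE protein for full effect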
# PABP FP inh: blocks human PABP binding to poly(A) RNA. calls only at 35 µM. AID 2014. P11940. fluorescence polarization. 290,000 tested, 1% active;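 further: calls also rest on retests at 20 µM and on dose response follow-up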
# 14-3-3 Bad PPI: disrupts binding of bovine 14-3-3 zeta to phospho-Bad peptide. P63103. TR-FRET 14-3-3zeta/Dy647-pBad peptide displacement, 1 h. inhibition, % at 21.7 µM. 220,000 tested, 0.71% active. AID 781;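 active means inhibition above about 70%, limit read from the data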;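 further: 0% = full 14-3-3 plus peptide FRET controls and 100% = background without 14-3-3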
# Target sequence (P63103 whole entry, looked up): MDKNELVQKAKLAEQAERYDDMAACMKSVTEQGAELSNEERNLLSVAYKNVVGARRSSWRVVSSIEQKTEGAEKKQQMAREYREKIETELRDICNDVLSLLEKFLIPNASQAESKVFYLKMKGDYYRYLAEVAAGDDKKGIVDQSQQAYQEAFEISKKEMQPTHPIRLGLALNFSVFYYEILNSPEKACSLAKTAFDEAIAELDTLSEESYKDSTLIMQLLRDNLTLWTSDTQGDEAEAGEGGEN
# Numbers without * were called inactive; i = inactive; ? = inconclusive; / = no result given; + = active, no number. Unless noted, how the calls were made is not given here.
SMILES,eIF4E 4G PPI,eIF4H FP inh,MLLE-PAM2 inh,PABP FP inh,14-3-3 Bad PPI
c1ccc(-c2cc(-c3ccc(N4CCOCC4)cc3)nc3ccccc23)cc1,14.6,1.1,8.7,i,3.2
NC(N)=NS(=O)(=O)c1ccc(NC(=S)NC(=O)/C=C/c2ccccc2)cc1,/,-3.2,30.1,i,/
O=C(O)c1ccc2c(c1)C(=O)N(c1cccc(-c3nc4ccccc4s3)c1)C2=O,46.3*,0.2,5.8,i,1.6
O=C(C1CCN(Cc2cc(Cl)ccc2O)CC1)N1CCN(Cc2ccccc2)CC1,81.7*,-0.6,-1.6,i,33.6
O=C(NC1CCCC1)C(c1ccc(F)cc1)N(C(=O)c1csnn1)C1CC1 (centres undefined),/,-4.0,22.9,i,/
Cc1cc(=O)n(CCO)c(O)c1C#N,-5.2,?,23.4,?,5.3
Cc1cccc(NC(=O)CSc2nccn2Cc2ccco2)c1,/,16.4,-6.9,i,/
CC(=O)c1cccc(NC(=O)c2nc(-c3ccccc3)oc2C)c1,39.6*,-3.1,-2.8,i,-18.4
O=C(O)c1ccc(-c2ccc(/C=c3/sc4nc5ccccc5n4c3=O)o2)cc1Cl,/,78.3,-70.0,+,/
N#C/C(=C\c1cc(Cl)c(OCc2ccc(Cl)cc2)c(Cl)c1)C(N)=O,2.7,-4.3,/,i,4.0
CCOC(=O)c1ccc(NC(=O)CC2Sc3ncnn3C2=O)cc1 (centres undefined),2.7,-1.9,41.6*,i,5.2
CC(=O)Nc1ccc(OCCOc2ccc(/C=C3\C(=N)N4N=C(C)SC4=NC3=O)cc2)cc1,/,10.1,-9.1,i,/
CCOc1ccc(NC2=CC(=O)CC(c3ccco3)C2)cc1 (centres undefined),-1.1,-1.8,-11.3,i,-6.2
c1ccc(Cc2nnc3sc(-c4ccncc4)nn23)cc1,3.1,-0.6,42.0*,i,3.6
N=c1c(S(=O)(=O)c2ccc(Cl)cc2)cc2c(=O)n3ccccc3nc2n1Cc1ccco1,/,73.4*,-39.4,+,/
COc1ccc(C2=NC(=O)/C(=C\c3cc(OC)c(OC)c(OC)c3)O2)cc1,-5.6,-5.5,61.3*,i,26.0
CN1CCN(NC(=O)CN2C(=O)S/C(=C\c3c(Cl)cccc3Cl)C2=O)CC1,0.3,7.8,41.0*,i,-25.4
CCN1/C(=C/c2cc[n+](CCCS(=O)(=O)[O-])c3ccccc23)Sc2ccccc21,3.3,97.0*,-161.8,i,8.1
Cc1ccccc1-c1cc(C(=O)NCc2ccco2)n(CC2CC(c3cccnc3)=NO2)n1 (centres undefined),/,/,-6.6,/,/
CCOC(=O)CC(=O)CSc1nc(-c2ccccc2)cc(-c2ccccc2)c1C#N,15.4,49.7,1.6,i,-10.2
CCCc1nc2c(=O)n(C)c(=O)[nH]c2n1C,3.8,53.4*,4.0,+,2.0
Cc1ccc2nc(C3CCCCC3)c(Cc3ccccc3)n2c1,/,/,-6.4,/,/
O=[N+]([O-])c1cc(-c2ccn[nH]2)ccc1Cl,2.9,1.1,6.6,i,-4.6
CCOc1ccc(NC(=O)CN(C)C(=O)c2ccc(N3CCCC3)c([N+](=O)[O-])c2)cc1OCC,/,/,-15.3,/,/
N#Cc1c(-c2ccco2)ccn(Cc2ccc(F)cc2)c1=O,-1.8,-3.8,-27.0,i,-10.7
SMILES,eIF4E 4G PPI,eIF4H FP inh,MLLE-PAM2 inh,PABP FP inh,14-3-3 Bad PPI
O=C(CCl)N1N=C(c2cccs2)CC1c1ccco1 (centres undefined),-1.0,2.8,-20.2,i,-7.8
O=C(Nc1ccc(S(=O)(=O)N2CCOCC2)cc1)c1ccc2c(c1)OCO2,-0.2,-5.2,-3.6,i,-4.0
CCN(CC)C(=O)c1cn(-c2cccc(OC)c2)c(=O)c2ccccc12,/,2.0,11.3,i,/
NS(=O)(=O)c1ccc(NC(=S)NC(=O)c2ccc(-c3ccccc3)cc2)cc1,-5.2,2.0,43.3*,i,60.4
O=C(NC(=S)Nc1ccc(S(=O)(=O)Nc2nccs2)cc1)c1cccnc1,-0.8,9.7,40.8*,i,-9.7
C[C@H](CO)N1C[C@H](C)[C@@H](CN(C)C(=O)Nc2ccccc2)Oc2c(NC(=O)C3CCCCC3)cccc2C1=O,/,/,-6.6,/,/
CC(=O)c1ccc(OC(C)C)c(Cc2c(O)nc(N)[nH]c2=O)c1,-3.7,0.7*,-15.6,+,-21.5
Cc1ccc(C(N)=S)c(C)c1,4.0,/,40.0*,/,-12.3
C=CCn1c(C)cc(C2=NNC(=NCc3ccccc3)SC2)c1C,-4.7,4.1,-34.9,i,-4.5
S=c1[nH]c(-c2ccccc2)cn1/N=C/c1cccnc1,96.1*,2.8,21.5,i,-1.4
C=CCNC(=O)CSc1nnc(-c2ccccn2)n1Cc1ccccc1,0.6,?,4.8,+,-6.2
Cc1cccc(NC(=O)Nc2ccccc2[N+](=O)[O-])n1,/,-12.4,0.5,i,/
CCCOC(=O)c1cc(-c2ccc(/C=C3/C(=O)N(C)C(=O)C(C#N)=C3C)o2)ccc1Cl,/,/,-1.9,/,/
Cc1cc(/C=c2/sc3nc4ccccc4n3c2=O)c(C)n1-c1ccccn1,-6.8,21.7,-39.1,i,-6.6
Cc1cc(C)c(O)c(NC(=S)NC(=O)Cc2ccccc2)c1,/,-6.9,41.8*,i,/
Cn1ccc(C(=O)Oc2ccc(C(=O)Nc3ccc(F)cc3F)cc2)n1,3.0,-6.0,3.6,i,-0.2
CC(C)Oc1cccc(C(=O)NC2=NCCS2)c1,3.0,0.5,6.8,i,79.7*
CN(C)/N=C/C=C1\CC/C(=C\c2ccc(Br)cc2)C1=O,10.3,66.6*,-54.6,+,-12.4
O=C1/C(=C/c2ccc3c(c2)OCO3)Oc2cc(OCC(=O)N3CCC[C@H]3C(=O)O)ccc21,/,-4.0,-23.4,i,/
O=C(CN1C(=O)c2ccccc2S1(=O)=O)Nc1cccc(S(=O)(=O)N2CCCCC2)c1,/,/,1.4,/,/
NCCCC[C@@H]1NC(=O)[C@H](CCC(=O)O)NC(=O)c2cc([N+](=O)[O-])cc(I)c2SC[C@@H](C(=O)NCC(N)=O)NC1=O,5.0,14.1,4.2,i,48.4
CC(C)=CCN1CCN(Cc2c[nH]c3ccccc23)CC1CCO (centres undefined),/,-15.6,13.2,i,/
COc1ccccc1-c1nnc(NC(=O)c2ccc3c(c2)OCO3)s1,8.5,0.2,0.1,i,70.7*
Cc1nn(CC(=O)NCCCN2CCCC2=O)c(C)c1[N+](=O)[O-],/,/,-21.8,/,/
COc1ccc(-c2cc3c(c4c2ccn4C)C2CCC3O2)cn1 (centres undefined),/,/,5.1,/,/
COC(=O)C[C@H]1c2cc(C(F)(F)F)ccc2S(=O)(=O)N1c1ccc(N(C)C)cc1,/,/,0.6,/,/
